Source: PubChem BioAssay
TDP1 cell CPT = growth inhibition of DT40 Tdp1-/-;hTDP1 cells with camptothecin (screen for TDP1 inhibitors) | chicken DT40 Tdp1-/-;hTDP1 cells + 20 nM CPT, ATP luminescence, 48 h | Potency, µM (top dose mostly 46.2 µM), most hits filed as inhibitors | AID 686979 | hit rate 12% among 420,000; also: nearly all actives have a fitted effect of over 55% in size
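Chicken DT40 Tdp1-/- cells complemented with human TDP1, 400 cells/well, exposed to compounds plus 20 nM camptothecin for at least 48 h at 37 C; viability read as ATP content by CellTiter-Glo luminescence.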
TGFb inhibitor = blocks TGF-b signaling; Potency, µM (series often up to 46.1 µM), most hits filed as inhibitors; HepG2 CAGA-GFP TGF-b/SMAD3 reporter, GFP fluorescence, 18 h; TGF-beta stimulated, 500 pg/mL final; hit rate 1.2% among 410,000; also: nearly all actives have a fitted effect of over 65% in size
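TGF-beta reporter screen: HEPG2 CAGA-GFP, 1% FBS, 500 pg/mL TGF-beta final, 18 h; per-cell GFP summed per well; curves fitted and categorized by class.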
IL-1B inflam inh = inhibitors of inflammasome signaling (IL-1 beta secretion); activity change, % at 57.5 µM; THP-1 LPS/ATP IL-1B secretion, AlphaLISA, 16 h; hits give low values; hit rate 4.7% among 360,000; in the data active = activity change below about -50%; inconclusive = mostly about -30% to -49%
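THP-1 cells pretreated 1 hr with compounds (up to 57.5 uM final), then stimulated with LPS (250 ng/mL final) plus ATP (1.25 mM final); secreted IL-1B measured by AlphaLISA after 16 hr, decreased signal indicating inhibition.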
HepG2 tox = HepG2 cytotoxicity, counter-screen for TGF-b inhibitors; hit rate 0.76% among 410,000; HepG2 CAGA-GFP viability, ATP luminescence, 18 h; Potency, µM (titrated, usually from 46.1 µM), usual class: cytotoxic; AID 588856
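HepG2 CAGA-GFP cells (1000/well, DMEM with 1% FBS) received compound, then TGF-beta at 500 pg/mL final, and were incubated 18 hours at 37 degrees C. Viability was read by CellTiter-Glo luminescence. Media-only wells were set as complete cell-killing and DMSO as no toxicity.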
DT40 TDP1 no CPT = qHTS for Inhibitors of human tyrosyl-DNA phosphodiesterase 1 (TDP1): qHTS in cells in absence of CPT; hit rate 15% among 420,000; DT40 Tdp1-/- hTDP1 cells, no CPT, ATP luminescence, 48 h; Potency, µM (doses to about 46.2 µM), most hits filed as inhibitors; also: nearly all actives have a fitted effect of over 55% in size
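Readout: luminescence from CellTiter-Glo after 30 min in the dark at RT. Cells: DT40 Tdp1-/- with stable hTDP1, 400/well. Exposure: compounds alone, ≥48 hr, 37 °C.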
TDP1 inh = blocks human tyrosyl-DNA phosphodiesterase 1; Q9NUW8; Potency, µM (series often up to 130 µM), hits mostly inhibitors; recombinant TDP1, AlphaScreen DNA substrate cleavage; hit rate 0.28% among 350,000; also: nearly all actives have a fitted effect of over 40% in size
Target sequence (Q9NUW8 whole entry, looked up): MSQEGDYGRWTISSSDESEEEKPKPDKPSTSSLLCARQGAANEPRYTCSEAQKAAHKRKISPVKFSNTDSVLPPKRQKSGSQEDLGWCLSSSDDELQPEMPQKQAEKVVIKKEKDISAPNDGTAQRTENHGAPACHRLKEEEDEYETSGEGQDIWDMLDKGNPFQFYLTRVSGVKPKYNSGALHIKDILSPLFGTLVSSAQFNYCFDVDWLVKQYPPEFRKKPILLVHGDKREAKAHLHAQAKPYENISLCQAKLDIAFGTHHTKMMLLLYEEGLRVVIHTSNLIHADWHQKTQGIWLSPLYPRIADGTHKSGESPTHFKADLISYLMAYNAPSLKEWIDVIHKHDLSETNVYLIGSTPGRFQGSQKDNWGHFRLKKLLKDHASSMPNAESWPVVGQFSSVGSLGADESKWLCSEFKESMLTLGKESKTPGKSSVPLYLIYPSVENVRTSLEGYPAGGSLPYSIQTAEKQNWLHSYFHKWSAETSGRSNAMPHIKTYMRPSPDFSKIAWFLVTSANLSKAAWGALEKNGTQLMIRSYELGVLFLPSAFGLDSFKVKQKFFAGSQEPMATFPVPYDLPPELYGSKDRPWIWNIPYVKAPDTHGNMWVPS
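Tdp1 1 nM final; 15 min RT w/ cpd; substrate 15 nM, 5 min; beads 10 ug/ml, 10 min; AlphaScreen read. Neg ctrl: no enzyme.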
Numbers stand for hits; - = inactive; ? = inconclusive; . = no result given; [ ] = dose if it differs, or a comment. Hits are enriched below; roughly 18% of the tested compounds scored in any of these assays. Unless noted, calls follow the shape of the dose curve; as a rule, active = well fitted curve in the direction sought with a large enough effect; inconclusive = small, poorly fitted or top-dose-only effect, or another doubt; inactive = no such curve, though single readings can be large; an effect the other way counts as inactive or inconclusive.

SMILES | TDP1 cell CPT | TGFb inhibitor | IL-1B inflam inh | HepG2 tox | DT40 TDP1 no CPT | TDP1 inh
CCCc1cc(=O)n2nc(N3CCC(C(=O)N4CCN(c5ccc(OC)cc5)CC4)CC3)sc2n1 | 2.59µM | ? | - | - | 5.8µM | -
O=C(CSc1ncc2c(n1)-c1ccccc1N(Cc1ccccc1)S2(=O)=O)Nc1ccccc1 | - | - | . | - | - | -
O=C(NCc1ccccc1F)Nc1nnc([C@H]2C[C@H](O)[C@@H](CO)O2)s1 | ? | - | - | - | ? | .
CCCS(=O)(=O)NC(=O)C1(C)CCCN(C(=O)CSc2ccccc2)C1 (stereo not given) | - | - | - | - | - | .
C[Si](C)(C)C#Cc1ccccc1NC(=S)Nc1ccccc1 | . | . | . | . | . | -
CCc1cccc(CC)c1NC(=O)NC1CCCCC1 | - | - | - | - | - | -
CC(C)NC(=O)C1(C)CCN1C(=O)C1(c2ccccc2)CCCC1 (stereo not given) | ? | - | - | - | ? | .
Cc1c(C(=O)N(C)CC2CCCN(C)C2)cnn1-c1nccc(-c2ccco2)n1 (stereo not given) | - | . | . | . | - | .
COc1ccc(C(=O)NCCSCc2ccc(C)cc2)cc1 | - | ? | - | - | ? | -
Fc1ccc(-[n+]2nc(Nc3ccccc3)sc2-c2c3ccccc3cc3ccccc23)cc1 | 5.8µM | 11µM | -89 | 11µM | 3.7µM | .
CCN(CC)c1cc(C)c2cc(NC(=O)c3cc(OC)cc(OC)c3)ccc2n1 | ? | ? | . | - | ? | -
Cc1ccc(S(=O)(=O)CCC(=O)NC2CCCCC2)cc1 | 18.4µM | - | - | - | 14.6µM | -
CSc1ccc(CN2CCC2(C)C(=O)NCc2cccc(C(F)(F)F)c2)cc1 (stereo not given) | ? | ? | - | - | ? | .
COC(=O)C1CCN(C(=O)COC(=O)CNS(=O)(=O)c2ccc(SC)c([N+](=O)[O-])c2)CC1 | - | - | - | - | - | 35µM
Cc1ccc(C(C)C)cc1S(=O)(=O)NCc1ccccn1 | - | - | - | - | ? | -
COc1ccc(OC)c(/C=C/C(=O)N2CCCc3ccccc32)c1 | - | - | -77 | - | ? | -
COc1ccc(-c2nc(C(N)=O)c3[nH]c(=O)n(-c4cccc(C)c4)c3n2)c(OC)c1 | ? | - | - | - | 23µM | -
Cc1cc(C)c2c(NC(=S)NC(=O)c3ccccc3)nn(C)c2n1 | - | - | - | - | - | -
CC1CC2(CCCCC2)Nc2ccc3ccccc3c21 (stereo not given) | 21µM | - | - | - | ? | -
CCOC(=O)C1(Cc2ccccc2)CCN(Cc2cnn(C(C)C)c2)CC1 | - | - | - | - | - | .
CCN(CC)C1Oc2cc3c(cc2C(c2cc(OC)c(OC)c(OC)c2)C1C)OCO3 (stereo not given) | 2.3µM | ? | - | - | 1.2µM | .
CCC1CCc2nc3sc(C(=O)Nc4ccc(C)cc4)c(N)c3cc2C1 (stereo not given) | 11.6µM | . | . | - | 7.31µM | .
C=CCN1C(=O)/C(=C\c2ccc(OC(=O)c3ccco3)c(OC)c2)SC1=S | - | - | - | - | ? | -
CCN(CC)C(=O)CC(c1ccc(N(C)C)cc1)c1c(O)cc(OC)cc1OC (stereo not given) | ? | - | - | - | - | -
Cc1ccc2nc(N3CCC(C(=O)N4CCN(c5cccc(Cl)c5)CC4)CC3)[nH]c2c1 | 13µM | - | . | - | 8.2µM | -
SMILES | TDP1 cell CPT | TGFb inhibitor | IL-1B inflam inh | HepG2 tox | DT40 TDP1 no CPT | TDP1 inh
O=C(c1c(Cl)nc2sccn12)N1CCN(c2cccc(Cl)c2)CC1 | 2.31µM | - | - | - | 2.31µM | -
Cc1cccc(N2CCN(C(C(=O)NCc3ccccc3)c3ccco3)CC2)c1C (stereo not given) | ? | . | - | . | ? | .
CC(O)CNCCCOc1ccccc1OCc1ccccc1 (stereo not given) | - | - | -52 | - | ? | .
CC(C)c1nc2ccc(C(=O)NC(C)c3ccccc3)cc2o1 (stereo not given) | - | - | . | - | ? | -
COc1ccc(CNC(=O)c2ccc3c(c2)N(Cc2ccccc2F)C(=O)c2ccccc2S3(=O)=O)cc1 | - | - | . | - | - | -
COc1ccc(Br)cc1CN1CCSCC1 | ? | - | - | - | ? | .
CC(NC(=O)Nc1cccc([N+](=O)[O-])c1)(C(F)(F)F)C(F)(F)F | 3.7µM | ? | - | - | ? | -
Cn1c(=O)c2cc3ccccc3nc2n(C)c1=O | - | - | - | - | - | -
NC(=O)C1CCCN(Cc2ccc3c(c2)CN(Cc2cn[nH]c2-c2ccc(F)cc2)CCO3)C1 (stereo not given) | -[9.04 µM] | . | . | . | - | .
CCC1CCc2nc3sc(C(=O)Nc4cccc(C(F)(F)F)c4)c(N)c3cc2C1 (stereo not given) | ? | - | . | - | 18.4µM | .
Nc1nc(Cl)cc(Nc2ccccc2Cl)n1 | - | - | - | - | - | .
CCCOc1ccc(C(=O)N(Cc2ccc(N(C)C)cc2)CC2CCCO2)cc1 (stereo not given) | ? | ? | . | - | ? | -
Cc1cccc(CNC(=O)Cc2csc3ccccc23)c1 | - | - | . | - | - | -
CCO[C@H]1OC(C(=O)N2CCN(Cc3ccccc3)CC2)=C[C@@H](c2ccc(C(F)(F)F)cc2)[C@@H]1CCCO | 21µM | ? | -60 | - | 15µM | -
Cc1oc2ccc(O)c(CN3CCOCC3)c2c1C(=O)Nc1ccc(C(C)C)cc1 | 16.4µM | ? | . | - | 16.4µM | -
C=CC1=C2C=C(C3CC3)N(CCOC)C=C2C(=O)C(C)(OC(=O)c2ccco2)C1=O (stereo not given) | . | . | . | . | . | -[12.3 µM]
Cc1cc(OCC(=O)NNC(=S)NCC2CCCO2)cc(C)c1Cl (stereo not given) | ? | - | - | - | ? | -
COc1ccc(CCn2c(NN=C(C)C)nc3c2c(=O)[nH]c(=O)n3C)cc1 | ? | - | - | - | ? | .
Cc1ccc(S(=O)(=O)CC(O)COc2ccc(F)cc2Cl)c(C)c1 (stereo not given) | - | - | -145 | - | - | -
CCOc1ccc(NC(=O)c2nsc(Cl)c2Cl)cc1 | - | - | - | - | - | -
